Most compounds without a hit are left out; they make up all but 3.7% or so of the library.
ClpP mod = qHTS Assay for Activators of ClpP; purified B. subtilis ClpP, FRET peptide cleavage, 20 min; ATP-dependent Clp protease proteolytic subunit (Bacillus subtilis (strain 168)), P80244; Potency, µM (series often up to 57.5 µM), for inactives: at the highest dose activity change, negative = active; 1.9% of 340,000 active; AID 651965, 2013; active = well fitted falling curve with a large enough effect; inconclusive = small, poorly fitted or top-dose-only effect; inactive = no such curve, though single readings can be large or run the other way; also: potency is read from the fitted curve at half-maximal effect; the source files actives as falling curves though it sought activators and does not explain the sign; nearly all actives have a fitted effect of over 65% in size
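ClpP 10 microg/mL final, pH 8 Tris/KCl buffer with BSA, glycerol, Tween-20; compound pinned in; FRET-FV substrate; RT 20 min; Ex320/Em430; ΔFRET vs ADEP 5.8 microM, DMSO, no enzyme.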
miR-21 act = qHTS Assay for Modulators of miRNAs and/orActivators of miR-21; 340,000 tested, under 10 active; AID 2288, 2010; Potency, µM (series often up to 38.3 µM), for inactives: at the highest dose activity change, positive = activation, actives largely listed as activators; HeLa miR-21 FLuc reporter, luciferase, 48 h;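 also: % of control where 0% means no effect; miR-21 action dims this reporter so a rising signal means less miR-21 action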
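Luminescence from a firefly luciferase reporter carrying a miR-21 binding site downstream, stably expressed under a CMV promoter in HeLa cells that make miR-21 endogenously, reports miRNA modulation after 48 h compound exposure up to approximately 40uM final.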
Nrf2 ARE act = qHTS of Nrf2 Activators | 0.31% of 410,000 active | AREc32 ARE-luciferase reporter (MCF7-derived line), luminescence, 24 h | AID 624171, 2012 | Potency, µM (titrated, usually from 46.1 µM), inactives show top-dose activation, actives largely listed as activators; also: potency is read from the fitted curve at half-maximal effect; % of control where 0% means no effect; nearly all actives have a fitted effect of over 65% in size
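AREc32 cells carrying an ARE-driven firefly luciferase, 1000 cells/well in OPTI-MEM with 5% FBS, dosed after overnight attachment and incubated 24 hr at 37 deg C. Steady-Glo luminescence read after 30 min at RT.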
Nrf2 inh = Nrf2 qHTS screen for inhibitors. A549 ARE-Fluc reporter, luciferase luminescence, 18-24 h. 2.1% of 360,000 active. Potency, µM (doses to about 46 µM), without a hit: at the top dose activity change, negative = inhibition, actives largely listed as inhibitors; also: potency is read from the fitted curve at half-maximal effect; % is scaled to controls: 0 for no effect and ±100 for the full control effect; nearly all actives have a fitted effect of over 60% in size
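Nrf2 function is reported as luminescence of an ARE-controlled luciferase in A549 cells. Compounds were tested at several concentrations, and a CellTiter-Fluor read on the same wells flagged cytotoxicity.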
IL-2 act = qHTS of IL-2 Activators; IL-2 activation reporter assay, cell-based qHTS; stimulated with anti-CD3/CD4/CD28 beads; in transgenic mouse T cells; activation, % (series mostly up to about 46 µM); 0.065% of 360,000 active; AID 652025, 2013; in the data active = activation above about 50%; inconclusive = mostly about 30% to 49%; also: 0% is about no effect
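Readout is EGFP and DsRed signal by fluorescent plate cytometry after 18 h at 37 degrees C. Transgenic mouse T cells (750/well) received compound for 60 min before bead stimulation (anti-CD3, anti-CD4, anti-CD28); memory T cells served as non-tolerant control.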
A549 viability = Nrf2 qHTS screen for inhibitors: counterscreen for cytotoxicity; A549 ARE-Fluc cells, CellTiter-Fluor viability, 18-24 h; Potency, µM (top dose mostly 46 µM), inactives show top-dose activity change, negative = cytotoxicity, hits mostly inhibitors; 0.16% of 390,000 active; also: potency is read from the fitted curve at half-maximal effect; % is scaled to controls: 0 for no effect and ±100 for the full control effect
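A549 ARE-Fluc cells in 5% FBS OPTI-MEM, 5000 cells/well, rested 2 h then exposed to compounds in concentration-response for 18-24 h at 37 °C. Viability by CellTiter-Fluor fluorescence (Ex 405/Em 525) after 30 min; luciferase luminescence (BugLite, 15 min, RT) read afterwards.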
An asterisk follows results filed as active; ? = inconclusive; nt = no result shown; [ ] = dose if it differs, or a comment. Unless noted, calls follow the shape of the dose curve; as a rule, active = well fitted curve in the direction sought with a large enough effect; inconclusive = small, poorly fitted or top-dose-only effect, or another doubt; inactive = no such curve, though single readings can be large; an effect the other way counts as inactive or inconclusive.

SMILES | ClpP mod | miR-21 act | Nrf2 ARE act | Nrf2 inh | IL-2 act | A549 viability
CC(=O)c1cn(CCOc2cc(C)ccc2C)c2ccccc12 | nt | ? | 2%[9.22 µM] | 6.5µM* | -3 | -1%
Clc1ccccc1-c1nn2c(-c3ccncc3)nnc2s1 | -1% | -5% | 0% | 8.2µM* | 1 | -6%
CCCNC(=O)Nc1ccc2c(c1)N(C)C(=O)c1ccccc1S2 | -2% | 3% | 0% | -24% | -2 | 11%
CC1(C)Cc2c(C#N)c(SCC(=O)c3ccccc3)nc(N3CCOCC3)c2CS1 | -4% | 0% | 0% | 16µM* | 0 | -18%
CCc1ccc(/C=C2\SC(=S)N(CCC(=O)Nc3cc(C)on3)C2=O)cc1 | nt | 14% | -1% | 6.5µM* | 2 | 2%
Cc1cc(OCc2nn[nH]n2)c2c(C)c(Cc3ccccc3)c(=O)oc2c1 | 32µM* | -7% | -1% | nt | -1 | 0%
COc1ccc(CC(=O)Nc2ccc(-c3nc4cc(C)ccc4o3)c(O)c2)cc1OC | 35µM* | -31% | -1% | nt | 16 | 3%
Cc1ccc2nc(/C=C/c3ccc(N(C)C)cc3)ccc2c1 | -4% | nt | nt | nt | nt | nt
CN(c1cccc(NC(=O)c2ccc(N(C)S(=O)(=O)c3ccccc3)cc2)c1)S(C)(=O)=O | 0% | ? | 0% | 15µM* | -1 | -15%
Nc1c(C(=O)Nc2ccccc2F)sc2nc(Cc3ccccc3)cc(C(F)(F)F)c12 | 2% | 3% | 0% | ? | 51* | ?
c1ccc(-c2noc(-c3cccnc3)n2)cc1 | -2% | -39% | 3.2µM* | ? | -3 | 0%
COC(=O)c1[nH]c2ccccc2c1NC(=O)Oc1ccccc1 | 28µM* | -22% | 9% | nt | 2 | -3%
COc1ccc(-n2c(SCC(=O)Nc3ccc(Br)cc3)nc(O)cc2=O)cc1 | 25µM* | 9% | 3% | -4% | 1 | -1%
CC(=O)N(CC1CCCO1)c1nnc(-c2ccccn2)s1 (stereo not drawn) | 16µM* | -36% | 0% | 0% | -1 | -17%
O=C(Nc1ccc2oc(-c3ccccc3)nc2c1)c1cccnc1 | 1% | -43% | 5% | -16% | 0 | -3%
COc1ccc(C2c3c(n(C)c4ccccc34)C(=O)N2CC(=O)Nc2ccc(F)cc2)cc1 (stereo not drawn) | ? | -1% | 3% | 25% | nt | -12%
O=C(NCCc1csc(-c2cccc(F)c2)n1)c1cccs1 | -11% | 7% | 3% | nt | nt | 10%
Cc1ccc(Nc2c(-c3c[nH]c4ccccc34)nc3ccccn23)cc1 | 4% | 21% | ? | 2%[9.27 µM] | nt | -17%
CCN1CCN(CCCNC(=O)c2cn(CCOC)c(=O)c3c2c2ccccc2n3C)CC1 | 3.2µM* | 1% | 0% | nt | 1 | 7%
COc1ccc(CCNC(=O)c2cnc3sc(N4CCOCC4)nn3c2=O)cc1 | 28µM* | -5% | 0% | 1% | nt | 5%
COc1cccc(NC(=O)CSc2nc3cc(OC)c(OC)cc3c3nc(-c4ccccc4)nn23)c1 | 0% | -3% | 0% | 3% | nt | 7%
O=C(CSc1nc(=O)n(Cc2ccco2)c2c1CCC2)NCc1ccccc1 | -1% | 0% | -1% | nt | nt | 17%
CCc1ccc(-c2cc(C)no2)cc1S(=O)(=O)N1CCN(c2cc(C)ccc2C)CC1 | nt | 0% | 0% | -18% | -4 | 0%
CN(C)CCCC1(O)c2ccccc2C=Cc2ccccc21 | 28µM* | -5% | 2% | 3% | 3 | -3%
Cn1cnnc1Sc1ccc(/C=C/C(=O)c2ccc(O)cc2)cc1[N+](=O)[O-] | 0% | 6% | ? | 18µM* | -5 | ?
SMILES | ClpP mod | miR-21 act | Nrf2 ARE act | Nrf2 inh | IL-2 act | A549 viability
COc1ccc(OC)c(-n2c(N)c(C(=O)NCC3CCCO3)c3nc4ccccc4nc32)c1 (stereo not drawn) | 18µM* | 7% | 3% | nt | -2 | -1%
O=C(Nc1nccs1)c1ccc2ccccc2n1 | nt | -26% | ? | ? | 1 | 0%
COc1ccc(C(=O)Nc2ccc(NC(=O)c3cccs3)c(OC)c2)cc1Cl | -1% | -14% | 0% | 9.2µM* | 0 | -17%
O=C(COc1ccccc1)NC(NC(=S)Nc1ccccc1C(=O)O)C(Cl)(Cl)Cl (stereo not drawn) | 35µM* | 1% | 0% | 7% | -5 | -5%
COc1c(Cl)cc(Cl)cc1C(=O)Nc1ccc(NC(=O)c2cccs2)cc1 | 203% | 11% | -1% | 10µM* | -2 | -15%
CCc1ccc(CN(Cc2ccco2)C(=O)c2cc(-c3ccc(C)c(F)c3)on2)cc1 | 0% | 25% | 0% | 16µM* | nt | -3%
COc1cc2cc(C(=O)N[C@@H](Cc3ccccc3)C(=O)O)n(C)c2c(OC)c1OC | 4% | 4% | -1% | -22% | 0 | 5%
O=C(NCCc1ccccc1)c1ccc(Cn2c(SCc3ccccc3F)nc3cccnc32)cc1 | 5% | 0% | 1% | ? | nt | ?
Cc1cc(C)cc(N=Cc2[nH]c3ccc(Br)c(Cl)c3c2O)c1 | -1% | -9% | ? | -20% | 54* | -7%
COc1ccc(C(=O)/C=C/c2ccc(N3CCCCC3)c([N+](=O)[O-])c2)cc1 | -6% | -6% | 23% | 5% | -3 | -5%
COc1ccccc1-c1nnc(NC(C)=O)s1 | 28µM* | -40% | ? | ? | -2 | 5%
N#CN1CCC(NC(=O)c2ccc(C(F)(F)F)cc2)CC1 | nt | nt | nt | 10% | nt | -3%
O=C(Nc1cccc(F)c1)c1ccc2snnc2c1 | 0% | -8% | 10% | ? | nt | -1%
Cc1ccc(NC(c2ccc(Cl)cc2)c2nnc(-c3cccc(F)c3)o2)cc1C (stereo not drawn) | -2% | -13% | 0% | 21% | nt | -2%
COc1cc(NC(=O)c2nc(-c3ccncc3)no2)cc(OC)c1OC | 1% | -18% | 5% | 19% | nt | 0%
Cc1ccc(N(C(=O)c2snc(C(N)=O)c2N)C(C(=O)NCCC(C)C)c2ccco2)cc1 (stereo not drawn) | -17% | 23% | 0% | 23µM* | 0 | ?
CC1CCCCC1NC(=O)CN1CCC(NC(=O)c2ccc([N+](=O)[O-])cc2)CC1 (stereo not drawn) | nt | 0% | -1% | 7.3µM* | 0 | -6%
CN(C)c1cccc(-c2nnc(SCC(=O)NCc3ccco3)n2C)c1 | -2% | nt | nt | nt | nt | nt
CC1CCN(c2ccccc2NC(=O)c2ccc([N+](=O)[O-])o2)CC1 | nt | 4% | 0% | -34% | 0 | -6%

High-throughput results (PubChem)
